One molecule from PubChem BioAssay AID743386 (Vanderbilt Specialized Chemistry Center, 2014) can be followed below.

The target of this assay is Metabotropic glutamate receptor 7 (Rattus norvegicus) (UniProt P35400). Kind of assay: glutamate curve shift by mGlu7 potentiators, cell-based, rat, GIRK per title (AID 743386). The settings on record: rat mGlu7/Ga15, glutamate CRC shift, calcium; glutamate EC50 left shift; at 10 µM; stronger effect = higher value.
Sequence of Metabotropic glutamate receptor 7 (Rattus norvegicus) (P35400 whole entry, looked up): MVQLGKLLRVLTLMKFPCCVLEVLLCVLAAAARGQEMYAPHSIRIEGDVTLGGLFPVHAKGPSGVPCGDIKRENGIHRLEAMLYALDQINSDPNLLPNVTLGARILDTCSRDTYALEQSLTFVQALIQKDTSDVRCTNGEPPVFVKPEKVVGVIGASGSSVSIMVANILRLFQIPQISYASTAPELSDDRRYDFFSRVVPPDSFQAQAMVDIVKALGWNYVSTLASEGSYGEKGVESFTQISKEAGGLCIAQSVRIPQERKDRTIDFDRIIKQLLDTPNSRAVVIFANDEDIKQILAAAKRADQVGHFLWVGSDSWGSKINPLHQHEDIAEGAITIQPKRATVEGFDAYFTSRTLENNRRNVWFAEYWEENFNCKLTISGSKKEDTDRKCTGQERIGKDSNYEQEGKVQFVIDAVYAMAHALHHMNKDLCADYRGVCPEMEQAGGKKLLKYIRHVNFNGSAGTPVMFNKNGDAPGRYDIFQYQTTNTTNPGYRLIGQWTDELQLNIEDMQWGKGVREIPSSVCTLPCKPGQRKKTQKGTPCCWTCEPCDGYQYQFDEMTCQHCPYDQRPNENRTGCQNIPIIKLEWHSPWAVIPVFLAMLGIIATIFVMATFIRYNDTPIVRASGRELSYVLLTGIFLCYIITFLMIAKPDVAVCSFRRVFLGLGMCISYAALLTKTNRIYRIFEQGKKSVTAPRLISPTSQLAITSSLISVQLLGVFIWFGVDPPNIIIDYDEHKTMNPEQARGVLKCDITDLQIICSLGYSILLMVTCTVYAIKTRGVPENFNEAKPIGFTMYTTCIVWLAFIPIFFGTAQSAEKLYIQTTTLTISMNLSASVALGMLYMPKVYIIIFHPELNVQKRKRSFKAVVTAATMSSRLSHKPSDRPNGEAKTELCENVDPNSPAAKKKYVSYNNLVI

Consider `COC(=O)c1ccc(-n2c(C)cc(C(=O)CSc3ccc(NC(C)=O)cc3)c2C)cc1`, for which the fold shift worked out at 4.91.
